Among the data in PubChem BioAssay (EPA / NIEHS) are outcome and AC50 values, retold here.

Active and inactive are the calls of the source. How the source made its calls: active means hit-call score of the fitted dose curve at least 0.9, where 1 is the maximum; inactive means score below 0.9.

What all share (settings): mRNA level, 48 h; actives raise or lower the signal
Read-out in test [1]: ABC Transporter (ABCB11), ABCB11 (gene 8647)
As to the kind of experiment: LTEA_HepaRG_ABCB11: Life Technologies and Expression Analysis (LTEA) Assay for ABC Transporter (ABCB11) using HepaRG (AID 2283463). A digest of the protocol:
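ABCB11 transcript levels are read by Fluidigm TaqMan qRT-PCR after 48 h chemical treatment of human HepaRG cells. Concentrations span 100 uM downward in half-log steps with 0.5% DMSO; gain or loss is fitted against DMSO controls.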

Read-out in test [2]: ABC Transporter (ABCC2), ABCC2 (gene 1244)
The test can be described thus: LTEA_HepaRG_ABCC2: Life Technologies and Expression Analysis (LTEA) Assay for ABC Transporter (ABCC2) using HepaRG (AID 2283464). An outline of the steps:
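qRT-PCR (TaqMan, Fluidigm array) read-out of ABCC2 mRNA, normalized to three housekeeping genes. Differentiated HepaRG cells were treated 48 h in serum-free induction medium with 8-point half-log series from 100 uM in 0.5% DMSO; curves fitted bidirectionally relative to DMSO.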

Read-out in test [3]: Broad substrate specificity ATP-binding cassette transporter ABCG2 (Homo sapiens) (UniProt Q9UNQ0)
As to the kind of experiment: LTEA_HepaRG_ABCG2: Life Technologies and Expression Analysis (LTEA) Assay for ABC Transporter (ABCG2) using HepaRG (AID 2283465). A digest of the protocol: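 Read-out is ABCG2 mRNA induction or loss quantified by qRT-PCR after 48 h chemical treatment of human HepaRG cells, normalized to three housekeeping genes. Concentrations reached 100 uM top in half-log steps; fitting was bidirectional against 0.5% DMSO.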

Read-out in test [4]: ATP-citrate lyase (ACLY), ACLY (gene 47)
The test can be described thus: LTEA_HepaRG_ACLY: Life Technologies and Expression Analysis (LTEA) Assay for ATP-citrate lyase (ACLY) using HepaRG (AID 2283466). An outline of the steps: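 HepaRG, 48 h exposure, 8-pt half-log dilutions (top 100 uM), 0.5% DMSO. Readout: ACLY mRNA, TaqMan qRT-PCR, housekeeping-normalized (ACTB/GAPDH/POLR2A). Bidirectional curve fit vs DMSO.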

Read-out in test [5]: Peroxisomal acyl-coenzyme A oxidase 1 (ACOX1) gene, ACOX1 (gene 51)
As to the kind of experiment: LTEA_HepaRG_ACOX1: Life Technologies and Expression Analysis (LTEA) Assay for Peroxisomal acyl-coenzyme A oxidase 1 (ACOX1) gene using HepaRG (AID 2283467). An outline of the steps: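 Measured by qRT-PCR against three housekeeping genes: ACOX1 transcript change in human HepaRG cells after 48 h dosing. Concentrations ran up to 100 uM in half-log steps. Curves were fitted bidirectionally relative to 0.5% DMSO.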

Read-out in test [6]: Alkaline Phosphatase, Placental (ALPP) gene, ALPP (gene 250)
The test can be described thus: LTEA_HepaRG_ALPP: Life Technologies and Expression Analysis (LTEA) Assay for Alkaline Phosphatase, Placental (ALPP) gene using HepaRG (AID 2283468). A digest of the protocol: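 qRT-PCR readout of ALPP mRNA (Fluidigm TaqMan), normalized to ACTB/GAPDH/POLR2A, after 48 h chemical exposure of HepaRG cells; 8-point half-log series, top 100 uM, 0.5% DMSO vehicle. Bidirectional curve fit versus DMSO baseline.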

Read-out in test [7]: Bcl-2 (BAD) gene, BAD (gene 572)
As to the kind of experiment: LTEA_HepaRG_BAD: Life Technologies and Expression Analysis (LTEA) Assay for Bcl-2 (BAD) gene using HepaRG (AID 2283469). An outline of the steps:
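BAD transcript change, measured by qRT-PCR against three housekeeping genes and fitted in both directions relative to 0.5% DMSO, after 48 h chemical treatment of human HepaRG liver cells at concentrations up to 100 uM.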

Read-out in test [8]: Bcl-2 (BAX) gene, BAX (gene 581)
The test can be described thus: LTEA_HepaRG_BAX: Life Technologies and Expression Analysis (LTEA) Assay for Bcl-2 (BAX) gene using HepaRG (AID 2283470). A digest of the protocol: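 Concentration-response endpoint fitted in both directions relative to 0.5% DMSO vehicle. Human HepaRG cultures receive test chemicals for 48 h at up to 100 uM; BAX mRNA is quantified by qRT-PCR against housekeeping genes.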

Read-out in test [9]: adenosine kinase (ADK) gene, ADK (gene 132)
The test can be described thus: LTEA_HepaRG_ADK: Life Technologies and Expression Analysis (LTEA) Assay for adenosine kinase (ADK) gene using HepaRG (AID 2283471). An outline of the steps:
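HepaRG (human liver), 48 h chemical exposure, 8-pt half-log series, top 100 uM, 0.5% DMSO vehicle. Readout: ADK mRNA by qRT-PCR vs housekeeping genes; bidirectional curve fit relative to DMSO baseline.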

Read-out in test [10]: Alpha-fetoprotein (AFP) gene, AFP (gene 174)
As to the kind of experiment: LTEA_HepaRG_AFP: Life Technologies and Expression Analysis (LTEA) Assay for Alpha-fetoprotein (AFP) gene using HepaRG (AID 2283472). A digest of the protocol: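 After a 48 h plating period, cells are moved to serum-free induction medium and dosed in duplicate (100 uM maximum, half-log dilutions, 0.5% DMSO) for another 48 h. Total RNA goes to TaqMan qRT-PCR; AFP signal is housekeeping-normalized.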

Read-out in another test: BCL2L11 (gene 10018)
As to the kind of experiment: LTEA_HepaRG_BCL2L11: Life Technologies and Expression Analysis (LTEA) Assay for Bcl-2 (BCL2L11) gene using HepaRG (AID 2283473). A digest of the protocol: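 HepaRG, 48 h exposure, 8-pt half-log series from 100 uM in 0.5% DMSO, duplicates; qRT-PCR (Fluidigm TaqMan) for BCL2L11, housekeeping-normalized; bidirectional curve fit relative to DMSO baseline.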

Read-out in test [11]: Apolipoprotein A-V (APOA5) gene, APOA5 (gene 116519)
As to the kind of experiment: LTEA_HepaRG_APOA5: Life Technologies and Expression Analysis (LTEA) Assay for Apolipoprotein A-V (APOA5) gene using HepaRG (AID 2283474). An outline of the steps: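 HepaRG, 48 h chemical exposure in serum-free induction medium, 8-pt half-log series (top 100 uM), 0.5% DMSO vehicle, duplicates. Readout: APOA5 mRNA by qRT-PCR, housekeeping-normalized; bidirectional fit vs DMSO baseline.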

Read-out in test [12]: Apoptosis regulator Bcl-2 (Homo sapiens) (UniProt P10415)
The test can be described thus: LTEA_HepaRG_BCL2: Life Technologies and Expression Analysis (LTEA) Assay for Bcl-2 gene using HepaRG (AID 2283475). An outline of the steps: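 Expression change of BCL2 mRNA in HepaRG after 48 h dosing, quantified by TaqMan qRT-PCR against three endogenous controls. Concentration-response used eight points up to 100 uM, vehicle 0.5% DMSO.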

Read-out in test [13]: Bcl-2 (BID) gene, BID (gene 637)
As to the kind of experiment: LTEA_HepaRG_BID: Life Technologies and Expression Analysis (LTEA) Assay for Bcl-2 (BID) gene using HepaRG (AID 2283476). A digest of the protocol:
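Gain or loss of BID expression is fitted relative to 0.5% DMSO vehicle. Human HepaRG liver cells received a 48 h chemical exposure over an eight-point concentration range.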

Read-out in a further test: Caspase-3 (Homo sapiens) (UniProt P42574)
The test can be described thus: LTEA_HepaRG_CASP3: Life Technologies and Expression Analysis (LTEA) Assay for cysteine-aspartic acid protease (CASP3) using HepaRG (AID 2283477). An outline of the steps: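 HepaRG, 48 h exposure, 8 conc. (top 100 uM, half-log steps, duplicate), 0.5% DMSO vehicle; qRT-PCR of CASP3 transcript, housekeeping-normalised (ACTB/GAPDH/POLR2A); bidirectional curve fit vs DMSO baseline.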

Read-out in test [14]: Cytochrome P450 (CYP24A1), CYP24A1 (gene 1591)
As to the kind of experiment: LTEA_HepaRG_CYP24A1: Life Technologies and Expression Analysis (LTEA) Assay for Cytochrome P450 (CYP24A1) using HepaRG (AID 2283478). An outline of the steps:
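qRT-PCR read-out: CYP24A1 transcript levels normalized to three housekeeping genes, bidirectional curve fits against 0.5% DMSO baseline. Human HepaRG cells treated 48 h with chemicals at eight concentrations from 100 uM in half-log steps.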

Read-out in test [15]: Cytochrome P450 (CYP1A2), CYP1A2 (gene 1544)
As to the kind of experiment: LTEA_HepaRG_CYP1A2: Life Technologies and Expression Analysis (LTEA) Assay for Cytochrome P450 (CYP1A2) using HepaRG (AID 2283479). An outline of the steps: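 HepaRG, 48 h exposure, top 100 uM, half-log 8-pt, 0.5% DMSO vehicle, duplicates. Readout: TaqMan qRT-PCR of CYP1A2 mRNA, housekeeping-normalized (ACTB/GAPDH/POLR2A). Gain/loss fit relative to DMSO baseline.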

Read-out in test [16]: Cytochrome P450 (CYP2B6), CYP2B6 (gene 1555)
As to the kind of experiment: LTEA_HepaRG_CYP2B6: Life Technologies and Expression Analysis (LTEA) Assay for Cytochrome P450 (CYP2B6) using HepaRG (AID 2283481). A digest of the protocol: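 Read-out is CYP2B6 mRNA by TaqMan qRT-PCR, normalized to three housekeeping genes and fitted bidirectionally against 0.5% DMSO baseline. Human HepaRG cells received test chemicals for 48 h, top concentration 100 uM, half-log dilutions.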

Read-out in test [17]: Cytochrome P450 2C19 (Homo sapiens) (UniProt P33261)
As to the kind of experiment: LTEA_HepaRG_CYP2C19: Life Technologies and Expression Analysis (LTEA) Assay for CYP2C19 using HepaRG (AID 2283482). An outline of the steps: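 HepaRG, 48 h chemical exposure, 8-pt half-log series from 100 uM in 0.5% DMSO, duplicates. Readout: CYP2C19 mRNA by TaqMan qRT-PCR, housekeeping-normalized. Bidirectional fit vs DMSO baseline; phenobarbital 1mM as induction control.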

Read-out in test [18]: cysteine-aspartic acid protease (CASP8), CASP8 (gene 841)
As to the kind of experiment: LTEA_HepaRG_CASP8: Life Technologies and Expression Analysis (LTEA) Assay for cysteine-aspartic acid protease (CASP8) using HepaRG (AID 2283480). A digest of the protocol: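 HepaRG, 48 h exposure, duplicate wells; 8 conc, half-log from 100 uM, 0.5% DMSO. Serum-free induction medium. CASP8 mRNA by TaqMan qRT-PCR, norm. ACTB/GAPDH/POLR2A; gain/loss fitted vs DMSO.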

Sequence of Caspase-3 (Homo sapiens) (P42574 whole entry, looked up): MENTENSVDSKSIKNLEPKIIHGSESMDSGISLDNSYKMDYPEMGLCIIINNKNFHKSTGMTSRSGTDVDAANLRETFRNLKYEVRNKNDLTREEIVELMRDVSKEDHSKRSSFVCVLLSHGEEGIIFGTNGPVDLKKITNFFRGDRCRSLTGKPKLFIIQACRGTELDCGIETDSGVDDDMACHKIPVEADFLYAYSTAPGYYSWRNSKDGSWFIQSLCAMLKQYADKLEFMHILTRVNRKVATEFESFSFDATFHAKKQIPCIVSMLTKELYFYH
Sequence of Cytochrome P450 2C19 (Homo sapiens) (P33261 whole entry, looked up): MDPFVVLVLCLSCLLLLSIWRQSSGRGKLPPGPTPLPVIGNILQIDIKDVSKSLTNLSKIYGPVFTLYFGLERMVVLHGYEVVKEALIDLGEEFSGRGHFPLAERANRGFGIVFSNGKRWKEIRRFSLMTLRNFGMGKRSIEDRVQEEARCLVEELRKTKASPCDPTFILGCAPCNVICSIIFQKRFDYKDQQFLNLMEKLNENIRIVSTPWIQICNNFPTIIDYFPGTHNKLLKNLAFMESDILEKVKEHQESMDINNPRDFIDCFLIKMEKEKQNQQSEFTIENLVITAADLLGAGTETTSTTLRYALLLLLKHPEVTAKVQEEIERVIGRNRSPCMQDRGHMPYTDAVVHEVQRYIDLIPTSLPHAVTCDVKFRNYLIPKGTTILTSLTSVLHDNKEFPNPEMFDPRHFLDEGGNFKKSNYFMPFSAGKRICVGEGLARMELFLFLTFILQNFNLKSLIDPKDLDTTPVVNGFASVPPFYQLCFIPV
Sequence of Apoptosis regulator Bcl-2 (Homo sapiens) (P10415 whole entry, looked up): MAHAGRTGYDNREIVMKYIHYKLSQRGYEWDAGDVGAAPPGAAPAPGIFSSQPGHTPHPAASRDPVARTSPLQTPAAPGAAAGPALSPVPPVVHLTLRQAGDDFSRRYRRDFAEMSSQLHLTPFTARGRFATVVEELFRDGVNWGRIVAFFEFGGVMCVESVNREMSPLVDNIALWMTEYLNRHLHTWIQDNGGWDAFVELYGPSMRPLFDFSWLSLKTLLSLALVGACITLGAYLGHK
Sequence of Broad substrate specificity ATP-binding cassette transporter ABCG2 (Homo sapiens) (Q9UNQ0 whole entry, looked up): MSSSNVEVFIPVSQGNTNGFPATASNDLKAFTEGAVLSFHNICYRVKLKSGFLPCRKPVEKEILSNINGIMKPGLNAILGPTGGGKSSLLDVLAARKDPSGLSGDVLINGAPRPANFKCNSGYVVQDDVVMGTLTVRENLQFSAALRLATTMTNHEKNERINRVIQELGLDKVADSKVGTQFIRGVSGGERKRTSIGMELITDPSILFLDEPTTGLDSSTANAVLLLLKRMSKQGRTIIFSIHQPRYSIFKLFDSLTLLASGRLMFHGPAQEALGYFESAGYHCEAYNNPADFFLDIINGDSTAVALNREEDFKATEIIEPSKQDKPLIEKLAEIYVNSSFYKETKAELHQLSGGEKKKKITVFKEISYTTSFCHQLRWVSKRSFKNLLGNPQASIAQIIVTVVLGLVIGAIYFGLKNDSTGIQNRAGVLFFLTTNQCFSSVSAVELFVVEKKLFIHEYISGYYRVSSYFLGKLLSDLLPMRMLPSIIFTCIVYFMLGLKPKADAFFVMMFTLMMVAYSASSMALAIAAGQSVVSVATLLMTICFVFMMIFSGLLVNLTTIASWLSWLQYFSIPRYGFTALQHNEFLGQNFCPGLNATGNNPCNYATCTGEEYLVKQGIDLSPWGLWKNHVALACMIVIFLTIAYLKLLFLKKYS

On to `CC(C)CCCCCCCOC(=O)CCCCC(=O)OCCCCCCCC(C)C`, for which the outcome in test [1], in test [2], in test [3], in test [4], in [5] and in [6] was inactive. The compound was called inactive (in test [7]; in test [8]; in [9]; in test [10]; in the test with BCL2L11 (gene 10018); in test [11]). In addition, the call (in test [12]; in [13]; with Caspase-3 (Homo sapiens); in [14]; in [15]; in test [16]) was inactive. Also, the call in test [17] was inactive.

Regarding `O=C(O)CC(O)C(=O)O` (stereo not drawn), the outcome in test [1], in test [2], in [3], in test [4], in test [5] and in test [6] was inactive. Also, the compound was classed as inactive (in [7]; in test [8]; in [9]; in test [10]; with BCL2L11 (gene 10018); in test [11]). Also, the compound was classed as inactive (in [12]; in test [13]; with Caspase-3 (Homo sapiens); in test [14]; in [15]; in test [16]). Besides, in test [17], the result was inactive.

As usually defined, the AC50 is the midpoint of the concentration-response curve, whichever way the signal moves. With `CN(C)c1ccc(N=NS(=O)(=O)O)cc1`, the concentration at half-maximal activity (AC50) was 21 µM (active) in test [1], 12.9 µM (active) in test [5], 12.8 µM (active) in test [11] and 13.8 µM (active) in [15]. The compound was classed as inactive in test [2], in test [3], in test [4], in test [6], in [7] and in [8]. The compound was classed as inactive (in [9]; in test [10]; with BCL2L11 (gene 10018); in test [12]; in [13]; in the test with Caspase-3 (Homo sapiens)). Besides, the compound was called inactive in test [14], in test [18], in test [16] and in [17].
